aGal spleen mod: inhibitors or activators of human alpha-galactosidase in spleen homogenate; P06280; 240,000 compounds, 0.008% hits; human spleen homogenate, 4MU-alpha-Gal fluorescence, 40 min; Potency, µM (series often up to 80 µM), for inactives: top-dose activity change, negative = inhibition, hits mostly inhibitors;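 further: potency means the concentration at half of the fitted maximal effect; 0% = enzyme with vehicle and -100% = no enzyme basal signal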
Target sequence (P06280 32-429 limits assumed): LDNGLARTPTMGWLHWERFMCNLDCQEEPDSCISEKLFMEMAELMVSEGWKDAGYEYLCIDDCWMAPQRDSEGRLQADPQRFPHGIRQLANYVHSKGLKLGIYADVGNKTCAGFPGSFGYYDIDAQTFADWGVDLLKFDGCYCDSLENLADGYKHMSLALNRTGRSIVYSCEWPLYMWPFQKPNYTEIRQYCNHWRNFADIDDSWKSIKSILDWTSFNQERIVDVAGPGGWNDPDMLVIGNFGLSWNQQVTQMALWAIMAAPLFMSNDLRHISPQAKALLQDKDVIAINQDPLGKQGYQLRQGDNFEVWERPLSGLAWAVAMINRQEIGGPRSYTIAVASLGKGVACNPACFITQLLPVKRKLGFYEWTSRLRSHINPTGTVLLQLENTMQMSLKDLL
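Spleen homogenate 1 ug + cpd (titration) + 4-MU-alpha-D-galactopyranoside 1 mM; 37C 40 min; 50 mM citrate/phosphate pH 5.0, 0.01% Tween-20; stop pH 10; fluorescence 365/440; AC50 via Hill.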
HPGD block: HPGD (human) dehydrogenase inhibition | P15428 | purified HPGD, NADH fluorescence kinetic, PGE2 substrate | Potency, µM, inactives show at the top dose activity change, negative = inhibition, actives largely listed as inhibitors | 150,000 compounds, 4.3% hits | AID 894; active means well fitted inhibition curve with a large enough effect, not every such curve was filed as active; inconclusive means small, poorly fitted or top-dose-only effect, or another doubt; inactive means no such curve, though single readings can be large or run the other way; further: potency means the concentration at half of the fitted maximal effect
Target sequence (P15428 whole entry, looked up): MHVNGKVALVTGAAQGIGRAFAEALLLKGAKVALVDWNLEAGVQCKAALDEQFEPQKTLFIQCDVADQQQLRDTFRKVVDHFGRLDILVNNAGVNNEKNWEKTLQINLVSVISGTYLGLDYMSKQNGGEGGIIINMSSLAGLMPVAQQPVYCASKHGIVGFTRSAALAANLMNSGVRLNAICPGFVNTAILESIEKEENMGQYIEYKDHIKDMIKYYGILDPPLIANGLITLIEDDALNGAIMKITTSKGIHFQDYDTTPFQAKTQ
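NADH formation kinetics: reaction with 30 uM PGE2 and 1 mM NAD+ (final), 20 nM enzyme, Tris-HCl pH 8 with Tween 20, after 15 min compound preincubation at room temperature. Fluorescence change, last versus first of five reads.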
PNC assembly inh: perinucleolar compartment assembly inhibition; PC3M PTB-GFP, PNC prevalence imaging, 16 h; stronger effect = lower value; activity change (PNC), negative = inhibition, % at 10 µM; 140,000 compounds, 3.1% hits; AID 2417;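 active means readout at or below -70, meaning at least 70% loss of cells showing the perinucleolar compartment, a nuclear body marking cancer cells; inconclusive means readout between -30 and a set limit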;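 further: plate controls were DMSO wells for no effect and camptothecin positive control wells for full effect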
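PC3M cells stably expressing PTB-GFP, 750–1000 cells/well, treated 16 h at 37 °C with compound (23 nl of library stock), in duplicate. After paraformaldehyde fixation and Hoechst stain, imaged at 20x; PNC prevalence scored by image analysis.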
GLA inh pH 4.5: inhibitors of human alpha-galactosidase A at pH 4.5; P06280; purified enzyme, 4-MU-alpha-Gal fluorescence, pH 4.5; activity change, negative = inhibition, % at 105 µM; 230,000 tested, under 10 active;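 further: 0% = full activity with enzyme and -100% = basal without enzyme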
12-hLO inh: inhibitors of human 12-lipoxygenase (ALOX12). purified 12-hLO, xylenol orange hydroperoxide absorbance. 150,000 compounds, 0.12% hits. Potency, µM (series often up to 57.1 µM), without a hit: at the top dose activity change, negative = inhibition, usual class: inhibitors. AID 1452. P18054; further: potency means the concentration at half of the fitted maximal effect; nearly all actives have a fitted effect of over 55% in size
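Purified human 12hLO (150 nM final) was preincubated with compounds for 15 min at room temperature in 25 mM Hepes pH 7.0, 0.01% Triton X-100, then reacted with 40 uM arachidonic acid for 30 min. Hydroperoxide was detected with ferrous iron/xylenol orange.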
ALDH1A1 block: inhibitors of human aldehyde dehydrogenase 1A1 | P00352 | 220,000 compounds, 7.3% hits | Purified ALDH1A1, NADH fluorescence, propionaldehyde substrate | Potency, µM (titrated, usually from 75.3 µM), for inactives: at the top dose activity, negative = inhibition, most hits filed as inhibitors; active means well fitted inhibition curve with a large enough effect, not every such curve was filed as active; inconclusive means small, poorly fitted or top-dose-only effect, or another doubt; inactive means no such curve, though single readings can be large or run the other way;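 further: potency means the concentration at half of the fitted maximal effect; plate controls were no enzyme wells and a reference inhibitor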
* marks the source's active call; other numbers are inactive results; ? = inconclusive; . = no result given; [ ] = remark or other dose. Shown are actives, neighbours in structure and some others; about 10% of the full set was active somewhere. Unless noted, the call rests on the fitted dose curve; in most records, active means well fitted curve in the direction sought with a large enough effect; inconclusive means small, poorly fitted or top-dose-only effect, or another doubt; inactive means no such curve, though single readings can be large; an effect the other way counts as inactive or inconclusive. Unless noted, on the % scale 0 is the no-effect control and ±100 the full control effect.

SMILES	aGal spleen mod	HPGD block	PNC assembly inh	GLA inh pH 4.5	12-hLO inh	ALDH1A1 block
O=C(NC(=S)Nc1ccc(S(=O)(=O)Nc2nccs2)cc1)c1ccc(Br)o1	-3%	.	.	4	.	32µM*
CCCCn1c(=O)c(C(=O)c2ccccc2)nc2ccccc21	-13%	-17%	?	-5	-3%	22µM*
O=C(CSc1ccccc1)Nc1ccc(S(=O)(=O)NCC2CCCO2)cc1 (configuration not stated)	9%	?	?	-4	-3%	22µM*
C[C@@H](c1ccccc1)N1C(=O)[C@H]2[C@H]3[C@H](O)[C@H](O)C/C(=N/NC(=O)OCc4ccccc4)[C@H]3CC[C@@H]2C1=O	3%[17.5 µM]	.	.	.	.	2%[13.5 µM]
Cc1cc(C)nc(SCC(=O)N2CCCCC2)n1	2%	7.9µM*	?	3	-2%	?
CCOC(=O)N=Nc1c(O)n(CC(=O)OC)c2ccccc12	-9%	.	.	-7	.	7.1µM*
Cc1ccc(C(=O)CN(Cc2ccccc2)C2=NCCS2)cc1	5%	-1%	?	1	-2%	20µM*
Cc1nc2ccccn2c1C(=O)OCC#N	-4%	.	.	4	.	16µM*
CCCC(=O)Nc1ccc(NC(=O)Cc2ccccc2)cn1	-7%	-10%	-12	3	-3%	3%
CCOc1ccc2nc3cc(N=Nc4ccc(N)nc4N)ccc3c(N)c2c1	.	-8%	.	.	-1%[11.4 µM]	-3%[13.5 µM]
S=c1[nH]nc(Nc2cccc3ccccc23)s1	12%	.	.	-4	.	.
O=C(NCC1OCCc2ccccc21)c1ccc(NC(=O)c2ccc(Cl)cc2)cc1 (configuration not stated)	1%	-10%	-19	1	1%	3%
O=C(CN(Cc1ccco1)S(=O)(=O)c1ccccc1)N/N=C/c1ccccc1C(=O)O	-2%	.	.	-4	.	6%
CN1CCN(C(=O)c2ccc(CSc3ccc(Cl)cc3)cc2)CC1	0%	8.9µM*	?	-6	3%	9%
COC(=O)C1CCN(S(C)(=O)=O)CC1	2%	-8%	-100*	1	2%	-9%
O=C1c2ccccc2C(=O)N1C[C@]1(C(=O)O)NCCS1(=O)=O	.	-8%	.	.	0%[11.4 µM]	-3%[13.5 µM]
CC(=O)c1c(C(C)=O)c(C)n(-c2cccc3cccnc23)c1C	7%	.	.	1	.	?
Cc1ccc(S(=O)(=O)N[C@@H](CCc2ccccc2)CC(=O)C(C)(C)C)cc1	-3%[17.5 µM]	.	.	.	.	-17%[13.5 µM]
CCC(NC(=O)c1ccc([N+](=O)[O-])cc1[N+](=O)[O-])c1ccccc1 (configuration not stated)	2%	-3%	13	3	-3%	4%
CCOC(=O)c1c(N)sc(C(=O)N2CCCCC2)c1C	2%	8.9µM*	31	-5	-1%	?
Cc1ccc(/C=N/n2c(-c3ccco3)n[nH]c2=S)cc1	4%	.	.	-23	.	.
CC1CCC2(CC1)NC(=O)N(CC(=O)c1cn(CCC#N)c3ccccc13)C2=O (configuration not stated)	3%	.	.	-6	.	7.1µM*
Cn1c(=O)c2c(nc(SCC(=O)O)n2Cc2cc3c(cc2Cl)OCO3)n(C)c1=O	-9%	25µM*	58	8	3%	35µM*
C=CCSc1nc2ccsc2c(=O)n1-c1cccnc1	4%	.	.	9	.	-1%
CN1CCc2c(sc3c2c(=O)n(-c2ccccc2)c2nnc(SCc4ccccc4)n32)C1	2%	?	7	1	-7%	25µM*
SMILES	aGal spleen mod	HPGD block	PNC assembly inh	GLA inh pH 4.5	12-hLO inh	ALDH1A1 block
Cc1cc(-c2nc3cccnc3s2)ccc1NS(=O)(=O)c1ccc2c(c1)OCCO2	?	?	11	?	-9%	?
COc1cc(NS(=O)(=O)c2ccc(NC(=S)NC(=O)C3CCCC3)cc2)nc(OC)n1	-10%	-19%	?	0	?	25µM*
c1cc(N2CCCC2)ccc1C(c1nnnn1C1CCCCC1)N1CCOCC1 (configuration not stated)	-14%	.	21	-1	-5%	25µM*
S=c1[nH]nc(CSCc2ccccc2Cl)n1-c1ccccc1	2%	?	-8	11	-11%	4.5µM*
Cn1cc(CN2CCC(CO)(CCCc3ccccc3)CC2)c(-c2ccccc2)n1	-2%	.	.	-2	.	.
CCC1CCCCN1C(=O)COC(=O)c1cc(Br)ccc1Cl (configuration not stated)	-5%	.	.	8	.	?
Fc1ccc(-c2n[nH]c(=S)c3ccccc23)cc1	-5%	.	.	-1	.	4µM*
Cc1cc(/C=C(\C#N)C(=O)Nc2ccccc2)c(C)n1-c1ccc(C(=O)O)cc1	5%	.	.	-11	.	1µM*
CC(=C/c1ccc(C(C)C)cc1)/C=N/NC(=O)Cn1nnnc1N	-9%	.	.	-6	.	-8%
Cc1ccc2nc(SC(C)C(=O)Nc3cccc([N+](=O)[O-])c3)[nH]c2c1 (configuration not stated)	9%	?	-84*	11	0%	-1%
C/C(=N\NC(=O)c1cccc(N/N=C(\C)c2ccncc2)c1)c1ccncc1	-1%	.	.	2	.	?
N#Cc1ccc(N2C(=O)[C@@H]3C(C(=O)c4ccc5ccccc5n4)=NN[C@@H]3C2=O)cc1	7%	-20%	31	-4	-2%	7.9µM*
COc1cccc(NC(=O)Cn2c(CCC(=O)O)ccc2-c2ccc(Cl)cc2)c1	-2%	.	.	7	.	25µM*
CCCOc1cccc(C2/C(=C(/O)c3ccc(OC)cc3)C(=O)C(=O)N2CCN(C)C)c1 (configuration not stated)	-4%	-8%	24	-5	0%	16µM*
COc1ccc(C(C)=O)cc1CSc1ncccn1	-8%	.	.	1	.	-8%
CCOc1ccc(N(C)S(=O)(=O)c2ccc3[nH]cc(C(=O)NCC4CCCO4)c(=O)c3c2)cc1 (configuration not stated)	3%	14µM*	?	-5	-12%	-19%

Source: PubChem BioAssay (National Center for Advancing Translational Sciences (NCATS))
